In the library only some 6.5% were active in any assay of this set; here they are far more common.
FMDV antiviral: High Throughput Screening for Foot and Mouth Disease Virus Antivirals; FMDV antiviral cell-based qHTS; Potency, µM (series often up to 57.9 µM), for inactives: at the highest dose activity change, negative = inhibition, most hits filed as inhibitors; actives 1.2% (n = 410,000); AID 1159524, 2015; calls by dose curve; tested in HEK293T cells; also: read-out not given here; potency is read from the fitted curve at half-maximal effect; nearly all actives have a fitted effect of over 45% in size
VACV mCherry inh: qHTS for Stage-Specific Inhibitors of Vaccinia Orthopoxvirus: mCherry Reporter Primary qHTS. Vaccinia virus mCherry reporter infection, fluorescence. Potency, µM (series often up to 36.5 µM), for inactives: at the top dose activity change, negative = inhibition, usual class: inhibitors. actives 0.63% (n = 310,000); calls by dose curve; tested in A549 cells; also: potency is read from the fitted curve at half-maximal effect; nearly all actives have a fitted effect of over 35% in size
HCMV inh: qHTS Assay for inhibitors of the human cytomegalovirus (HCMV) | activity change, negative = inhibition, % at 57.5 µM | AID 1259415, 2018 | HFF cells, HCMV-luciferase reporter, 72 h; active compounds read low | actives 4.5% (n = 410,000); in the data active = activity change below about -60%; inconclusive = no clear call, values can overlap the other calls; inactive = above about -39%
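Human foreskin fibroblasts infected with luciferase-reporter HCMV at MOI 1 PFU/cell, compounds at two doses. Luciferase measured 72 h post infection; normalized to buffer-only basal and Salinomycin (10uM) controls.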
Lassa entry inh: qHTS for Inhibitors of binding or entry into cells for Lassa Virus; Lassa virus pseudotype entry inhibition, cell reporter; Potency, µM (doses to about 37.9 µM), for inactives: at the top dose activity change, negative = inhibition, actives largely listed as inhibitors; actives 1.2% (n = 300,000); calls by dose curve; tested in HEK293 cells; also: potency is read from the fitted curve at half-maximal effect; nearly all actives have a fitted effect of over 50% in size
VACV Venus inh: qHTS for Stage-Specific Inhibitors of Vaccinia Orthopoxvirus: Venus Reporter Primary qHTS; Vaccinia virus Venus reporter expression, fluorescence; Potency, µM (series often up to 36.5 µM), inactives show at the highest dose activity change, negative = inhibition, actives largely listed as inhibitors; actives 0.46% (n = 330,000); AID 720580, 2013; calls by dose curve; tested in A549 cells; also: potency is read from the fitted curve at half-maximal effect; nearly all actives have a fitted effect of over 30% in size
MARV entry inh: qHTS for inhibitors of binding or entry into cells for Marburg Virus; Potency, µM (top dose mostly 37.8 µM), without a hit: at the highest dose activity change, negative = inhibition, hits mostly inhibitors; actives 1.8% (n = 300,000); Marburg virus pseudotyped entry inhibition, cell reporter; AID 540276, 2011; calls by dose curve; tested in HEK293 cells; also: potency is read from the fitted curve at half-maximal effect
The depositor's hits bear a star; i = inactive; ? = inconclusive; / = no result given; [ ] = another dose, or the depositor's remark. % is scaled to controls: 0 for no effect and ±100 for the full control effect.

SMILES	FMDV antiviral	VACV mCherry inh	HCMV inh	Lassa entry inh	VACV Venus inh	MARV entry inh
O=C(Cn1ncc2c(Cl)cccc21)NCc1cccc(Cl)c1	6%	0%	20	16%[46.1 µM]	0%	3%[46.1 µM]
Cc1ccc(-c2c[n+](Cc3cccc(Cl)c3)c3n2CCC3)cc1	?	-24%	-86*	?	-23%	?
O=C(C1CC1)N1CCc2cc(Br)cc(S(=O)(=O)N3CCN(c4cccc(C(F)(F)F)c4)CC3)c21	-1%	-6%	14	15%[46.1 µM]	-3%	2%[46.1 µM]
C(=N\Nc1nc2ccccc2[nH]1)/C1CCCCC1	19%	-21%	-87*	?	-9%	5%[46.1 µM]
COc1cccc(C(=O)Nc2ccc(Cl)c(-c3nc4ccccc4[nH]3)c2)c1	?	-22%	-89*	?	?	?
CC1=C(c2ccccc2)C(=O)C(C)(C)CC1=O	/	/	-27	/	/	/
C[C@H](CO)N1C[C@H](C)[C@H](CN(C)S(=O)(=O)c2ccc(Cl)cc2)OCc2ccccc2-c2c(n(C)c3ccccc23)C1=O	-15%	?	-68*	/	?	/
CC(=O)c1c(C)n(-c2cccc(C)c2)c2ccc(OC(=O)COc3ccccc3)cc12	0%	-12%	-63*	-13%[46.1 µM]	-1%	-17%[46.1 µM]
CCCN(CCC)C1=CC(=[N+]2CCCC2)CC(C)(C)C1	?	i	-101*	10µM*	-16%	?
CN(C)c1ccc(C=C2C(=O)NC(=O)NC2=O)cc1[N+](=O)[O-]	-13%	3%	-17	-4%	-2%	20%[46.1 µM]
COc1ccc(N2Cc3cccc(C(=O)Nc4ccc(C(C)C)cc4)c3C2=O)cc1	5%	-15%	34	26%[46.1 µM]	-19%	?
CC1CN(C(=S)Nc2ccc(F)cc2F)CC(C)O1 (centres undefined)	-1%	/	16	/	/	/
CC(C)(C)c1ccc(C2Sc3ccccc3NC3=C2C(=O)c2ccccc23)cc1 (centres undefined)	?	-8%	-104*	?	-5%	/
Cc1cc(C)nc(SCC(=O)c2ccc(O)c(O)c2)n1	8%	?	7	/	-22%	/
CCN(CC)S(=O)(=O)c1cc([N+](=O)[O-])ccc1NNC(=O)Nc1ccc(Cl)c(Cl)c1	?	?	-93*	-8%	16µM*	?
COc1cc2c3nnc(-c4ccccc4)c-3cn(Cc3ccc(F)cc3)c2cc1OC	?	-16%	-66*	-15%	-3%	?
CN(C)c1nc(-c2ccccc2)nc(-c2ccc(Cl)cc2)c1C#N	-17%	/	-25	18%	6%	0%
COc1cc(C2NC(=O)C(C#N)=C(S)N2c2ccc(C)cc2)ccc1OC(C)C (centres undefined)	9%	-14%	9	3%	-16%	4%
CCN1/C(=C/c2ccc3cc(C)ccc3[n+]2CC)Sc2cc(C)c(C)cc21	?	?	-100*	2µM*	i	?
COc1ccc(C(=O)C[n+]2cc(-c3ccc(OC)cc3)n3c2CCCC3)cc1	?	-17%	-67*	-16%[46.1 µM]	?	?
CC(C)CCCCCCNC(=S)Nc1ccc(S(=O)(=O)N2CCOCC2)cc1	-26%	?	-85*	?	?	?
O=C(Nc1ccc(NC(=O)c2cccs2)cc1)c1cccs1	34%	-5%	11	22%[46.1 µM]	1%	?
OCCN1CCN(CCCN2c3ccccc3Sc3ccc(C(F)(F)F)cc32)CC1	?	-15%	-16	7.3µM*	?	13µM*

Bioassay records deposited in PubChem BioAssay by National Center for Advancing Translational Sciences (NCATS).
